A selection: hits, their analogues and other compounds. The true share with any hit is near 3.6%.
MazF activator = increases E. coli MazEF RNase cleavage of RNA. FAM/BHQ RNA-DNA oligo cleavage fluorescence, 5 h. activation, % at 20 µM. 350,000 tested, 0.32% active. AID 504720. P0AE70; in the data active = activation above about 50%
Target sequence (P0AE70 whole entry, looked up): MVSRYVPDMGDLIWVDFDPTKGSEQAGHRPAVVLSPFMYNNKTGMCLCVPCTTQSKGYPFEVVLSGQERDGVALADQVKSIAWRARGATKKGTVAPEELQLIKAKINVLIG
Bead autofluor = counter-screen for toxin protease inhibitors: compound fluorescence. AID 624483. fluorescence intensity (no concentration beside the values). compound autofluorescence counterscreen, microsphere flow cytometry; stronger effect = higher value. 360,000 tested, 3.1% active; in the data active = fluorescence intensity above about 16000; inconclusive = no clear call, values can overlap the other calls
BoNT-F LC inh = blocks Botulinum neurotoxin F light chain protease; Multiplex microsphere protease cleavage assay, flow cytometry; inhibition, % at 10 µM; 360,000 tested, 0.22% active; in the data active = inhibition above about 35%, passing the limit was not always enough; inconclusive = no clear call, values can overlap the other calls; also: plate controls were buffer without enzyme for full effect and enzyme alone for no effect
Anthrax LF inh2 = inhibitors of Bacillus anthracis lethal factor protease | P15917 | multiplex microsphere protease cleavage assay, LF | inhibition, % at 10 µM | 360,000 tested, 0.12% active; also: plate controls were buffer without enzyme for full effect and enzyme alone for no effect
BoNT-A LC inh2 = inhibitors of Botulinum neurotoxin A light chain protease; inhibition, % at 10 µM; multiplex microsphere protease substrate cleavage, flow cytometry; 360,000 tested, 0.17% active; AID 588499; also: plate controls were buffer without enzyme for full effect and enzyme alone for no effect
Starred values were filed as active, the others as inactive. Rule as the data show it, unless noted: active = inhibition above about 30%; inconclusive = no clear call, values can overlap the other calls; inactive = below that.

What do the screens show for `Cc1ccc(S(=O)(=O)N2[C@@H](c3ccc4c(c3)OCO4)C(C(=O)O)=C[C@H]2CC2CCCC2)cc1`?
MazF activator: -9; Bead autofluor: 3019; BoNT-F LC inh: -4; Anthrax LF inh2: 3; BoNT-A LC inh2: 0

What do the screens show for `Cc1ccccc1-c1cnc(C(O)c2cc(Cl)cc(Cl)c2)[nH]1` (stereo not given)?
Bead autofluor: 3820; BoNT-F LC inh: -1; Anthrax LF inh2: 2; BoNT-A LC inh2: 0

How did COc1cc2c3nnc(-c4ccc(F)cc4)c-3cn(Cc3ccccc3)c2cc1OC do in these assays?
MazF activator: active; Bead autofluor: 6384; BoNT-F LC inh: -4; Anthrax LF inh2: -2; BoNT-A LC inh2: 3

Results for CC(C)c1ccc(NC(=O)CSc2n[nH]c(=O)n2-c2cccnc2)cc1 ?
MazF activator: 0; Bead autofluor: 5821; BoNT-F LC inh: -2; Anthrax LF inh2: -2; BoNT-A LC inh2: 1

Results for Cn1c(SCC(=O)c2ccc(F)cc2)nnc1-c1cnccn1 ?
MazF activator: 7; Bead autofluor: 18205*; BoNT-F LC inh: 7; Anthrax LF inh2: -15; BoNT-A LC inh2: 4

How did Cc1ccc(OCC(=O)NNc2c3ccccc3nc3ccccc23)cc1 do in these assays?
MazF activator: 1; Bead autofluor: 2128; BoNT-F LC inh: -6; Anthrax LF inh2: -3; BoNT-A LC inh2: 0

Results for O=C(O)c1cc(NN=C2CCN(Cc3ccccc3)CC2)ccc1Cl ?
MazF activator: 1; Bead autofluor: 6123; BoNT-F LC inh: 42*; Anthrax LF inh2: -5; BoNT-A LC inh2: 7

How did Cc1cn([C@H]2C[C@H](O)[C@@H](CNC(=O)c3ccccn3)O2)c(=O)[nH]c1=O do in these assays?
MazF activator: 8; Bead autofluor: 4008; BoNT-F LC inh: -3; Anthrax LF inh2: 0; BoNT-A LC inh2: 0

What do the screens show for `C/C(=N\Nc1cc(-c2ccccc2)nc(-c2ccc(Br)cc2)n1)c1cccc(N)c1`?
MazF activator: -1; Bead autofluor: 17624*; BoNT-F LC inh: -13; Anthrax LF inh2: -5; BoNT-A LC inh2: -6

How did CCOC(=O)C1=C(COC(=O)/C=C/c2ccc(F)cc2)NC(=O)NC1C (stereo not given) do in these assays?
MazF activator: 2; Bead autofluor: 3027; BoNT-F LC inh: 2; Anthrax LF inh2: -3; BoNT-A LC inh2: 0

How did COc1ccc(CCN2CC(C(=O)NCc3ccco3)CC2=O)cc1OC (stereo not given) do in these assays?
MazF activator: -1; Bead autofluor: 16739*; BoNT-F LC inh: 0; Anthrax LF inh2: -4; BoNT-A LC inh2: 0

Results for O=C(Nc1ccc(Cl)c(Cl)c1)c1csc(-c2ccccc2)n1 ?
MazF activator: 1; Bead autofluor: 16273*; BoNT-F LC inh: -3; Anthrax LF inh2: -3; BoNT-A LC inh2: 0

Results for O=C(Cc1coc2ccc3ccccc3c12)Nc1nccs1 ?
MazF activator: 7; Bead autofluor: 3552; BoNT-F LC inh: -11; Anthrax LF inh2: 1; BoNT-A LC inh2: 0

Results for O=C(CN1CCN(Cc2ccccc2)CC1)c1ccc(Br)cc1 ?
MazF activator: -5; Bead autofluor: 21164*; BoNT-F LC inh: -5; Anthrax LF inh2: 4; BoNT-A LC inh2: 0

What do the screens show for `Cc1ccc(C)c(NC(=O)CCC(=O)NNC(=O)c2cccc([N+](=O)[O-])c2)c1`?
MazF activator: -3; Bead autofluor: 24147*; BoNT-F LC inh: -4; Anthrax LF inh2: 1; BoNT-A LC inh2: inconclusive

What do the screens show for `O=C(c1ccccc1)n1ccn(-c2ccccc2)c1=S`?
MazF activator: -2; Bead autofluor: 19357*; BoNT-F LC inh: 1; Anthrax LF inh2: 1; BoNT-A LC inh2: inconclusive

What do the screens show for `Cc1cccc(OCc2nnc(SCC(=O)N3CCc4ccccc43)n2C)c1`?
MazF activator: 4; Bead autofluor: 24057*; BoNT-F LC inh: -1; Anthrax LF inh2: -2; BoNT-A LC inh2: -3

What do the screens show for `CSc1ccc(Cn2c(C)c(C(=O)NCc3ccco3)sc2=O)cc1`?
Bead autofluor: 3921; BoNT-F LC inh: 3; Anthrax LF inh2: -14; BoNT-A LC inh2: -1

Results for CCn1nnc(NC(=O)CSc2ccc(Cl)cc2)n1 ?
MazF activator: -6; Bead autofluor: 24449*; BoNT-F LC inh: -4; Anthrax LF inh2: -1; BoNT-A LC inh2: -3

How did C1=C(c2ccc(-c3ccccc3)cc2)Nc2ncnn2C1c1ccco1 (stereo not given) do in these assays?
MazF activator: 344*; Bead autofluor: 4309; BoNT-F LC inh: -1; Anthrax LF inh2: 0; BoNT-A LC inh2: 1

Assay outcomes: PubChem BioAssay, several laboratories
